Results as given in PubChem BioAssay (EPA / NIEHS).
Activity calls are given as the source filed them. The calls were made as follows: active = hit-call score of the fitted dose curve at least 0.9, where 1 is the maximum; inactive = score below 0.9.

Assay: APR_HepG2_MitoticArrest_24hr: Apredica 24-hour HepG2 Assay for Mitotic Arrest (AID 2282910)
Conditions: high-content imaging, actives raise or lower the signal
Protocol: APR_HepG2_24hr is a cell-based, multiplexed-readout assay that uses HepG2, a human liver cell line, with measurements taken at 24 hours after chemical dosing in a 384-well plate.APR_HepG2_MitoticArrest_24hr is one of 10 assay component(s) measured or calculated from the APR_HepG2_24hr assay. It is designed to make measurements of cell phenotype, a form of morphology reporter, as detected with fluorescence intensity signals by HCS Fluorescent Imaging technology.Data from the assay component APR_HepG2_MitoticArrest_24hr was analyzed into 1 assay endpoint. This assay endpoint, APR_HepG2_MitoticArrest_24hr, was analyzed with bidirectional fitting relative to DMSO as the negative control and baseline of activity. Using a type of morphology reporter, measures of protein for gain or loss-of-signal activity can be used to understand the signaling at the pathway-level as they relate to the gene . Furthermore, this assay endpoint can be referred to as a primary readout, because this assay has produced multiple assay endpoints where this one serves a signaling function. To generalize the intended target to other relatable targets, this assay endpoint is annotated to the cell cycle intended target family, where the subfamily is arrest.
Cells were treated with dimethyl sulfoxide (DMSO) as a solvent control at a final concentration of 0.5% v/v or with compounds in DMSO with a resulting final DMSO concentration of 0.5% v/v. Compound treatment was done at concentrations of 0.39, 0.78, 1.56, 3.12, 6.24, 12.5, 25, 50, 100, and 200 uM in duplicate on each plate. Cells were treated with compounds for 1, 24, or 72 hr. Carbonyl […] m-chloro-phenylhydrazone (CCCP) and taxol were used as positive controls for mitochondrial function and cytoskeletal stability, respectively; DMSO served as the negative control for this experiment. Cells were fixed by the direct addition of 50 uL formaldehyde in Hank's Balanced Salt Solution (HBSS) to a final concentration of 3.7%. After incubation in the fixation medium for 30 min at room temperature (293-298 K), cells were rinsed twice with HBSS and treated with cell permeabilization buffer (16 uL of 0.5% Triton X-100) for 10 min at room temperature (293-298 K) before labeling. For mitochondrial membrane potential and mitochondrial measurements, pre-fixed cells were incubated with 50 uL of MitoTracker Red CMXRos (Invitrogen) at a concentration of 250 nM for 30 min before fixation. In the remaining cases, post-fixed cells were labeled by incubation with a multiplexed mixture of primary antibodies in HBSS for 60 min at room temperature (293-298 K) to detect immunoreactivity of c-Jun (1:500), phospho-histone H3 (1:100), phospho-histone H2A.x (1:200), p53 (1:400), alpha-tubulin (1:200) and Hoechst 33342 (2 ug/mL). Cells were labeled for multiplexed imaging on two separate plates: a) Hoechst 33342, MitoTracker Red, phospho-histone H3, and alpha-tubulin, and b) Hoechst 33342, phospho-histone H2A.x, and c-Jun. A final rinse with HBSS (50 uL) was performed before analysis. The primary and secondary antibodies for the proteins were phospho-histone H3 (rabbit anti-phospho-histone H3 and FITC-donkey anti-rabbit IgG), phospho-histone H2A.x (mouse anti-phospho-histone H2A.x and FITC-donkey anti-mouse IgG), c-Jun (rabbit anti-phospho-c-Jun and Cy3-donkey anti-rabbit IgG), p53 (sheep anti-p53 and Cy5-donkey anti-sheep IgG), alpha-tubulin (mouse anti-alpha-tubulin and Cy5-donkey anti-mouse IgG). These antibodies are available as the CellCiphr HepG2 assay kit (Millipore).Digital images of each well were captured using a Cellomics ArrayScan VTI (Thermo Scientific Cellomics) (0.8 NA objective, 0.63x optical coupler, and XF-93 filter set) at 20x magnification. The images were acquired using the autofocus feature of the ArrayScan instrument, which entails the following steps. First, the camera focuses on channel 1 (Hoechst 33342), where nuclei are identified. Second, a Z offset of 1 um is used for capturing mitochondria (MitoTracker Red). […]

outcome, inactive:
CN(Cc1cnc2nc(N)nc(N)c2n1)c1ccc(C(=O)N[C@@H](CCC(=O)O)C(=O)O)cc1
OCC(CO)(CBr)CBr
O=C(c1ccccc1)c1ccccc1
CN(C)CCOC(c1ccccc1)c1ccccc1
CC(=O)Nc1ccc(O)cc1
CCCCCCCCCCCCCCC
CCCCCCCCCCCCOS(=O)(=O)O
CS(=O)(=O)c1ccc([C@@H](CC2CCCC2)C(=O)Nc2cnccn2)cc1Cl
CCCCC(CC)C(=O)O (stereo not given)
Cc1[nH]nc2c1N=C(c1ccccc1Cl)c1cc([N+](=O)[O-])ccc1N2
CCCCC=O
O=C1NS(=O)(=O)c2ccccc21

AC50, active:
CCCCc1oc2ccccc2c1C(=O)c1cc(I)c(OCCN(CC)CC)c(I)c1 15.7 µM
O=C(CCCN1CCC(O)(c2ccc(Cl)cc2)CC1)c1ccc(F)cc1 34.5 µM
N=C(N)c1ccc(OCCCCCOc2ccc(C(=N)N)cc2)cc1 30 µM
